# According to PMC7862700, “An all-to-all approach to the identification of sequence-specific readers for epigenetic DNA modifications on cytosine”:
# Legend:
# Test in all cases: DAPPL (digital affinity profiling via proximity ligation, sequencing); 10 mM Tris-HCl pH 7.5, 50 mM NaCl, 1 mM DTT, 4% glycerol, room temperature, 30 min; GST-TFs on glutathione beads, 16-mer random dsDNA library, 0.1% formaldehyde crosslink after washing; high values mean tight binding
# FEV = biological target: T1, FEV (Homo sapiens, UniProt Q99581 1-238); details: protein: recombinant; tags: N-terminal GST; dsDNA, one strand shown
# T1 sequence: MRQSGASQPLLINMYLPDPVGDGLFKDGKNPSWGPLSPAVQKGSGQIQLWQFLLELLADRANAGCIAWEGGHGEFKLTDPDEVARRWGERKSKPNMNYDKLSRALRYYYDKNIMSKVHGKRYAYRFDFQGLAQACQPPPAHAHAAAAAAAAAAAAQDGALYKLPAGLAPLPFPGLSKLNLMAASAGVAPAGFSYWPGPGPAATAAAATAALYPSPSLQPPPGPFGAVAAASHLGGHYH
# Summary of the method: (§1)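 Human transcription factors fused to GST were expressed in yeast, captured on glutathione beads, given DNA barcodes and pooled with a GST-only negative control. Pools were incubated with 200 nmole of a 16-mer random double-stranded DNA library in Tris/NaCl/DTT/glycerol buffer at room temperature for 30 min. They were then washed, crosslinked with 0.1% formaldehyde, proximity-ligated (BsaI/T4 ligase, 1 h, 37 °C), PCR-amplified and sequenced on an Illumina NextSeq500. Binding signal is each 6-mer's read frequency for a factor divided by its frequency for the GST control.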
# ETV5 = ETV5 (Homo sapiens, UniProt P41161 1-510); details: protein: recombinant; tags: N-terminal GST; dsDNA, one strand shown
# Chain of ETV5 (P41161 whole entry): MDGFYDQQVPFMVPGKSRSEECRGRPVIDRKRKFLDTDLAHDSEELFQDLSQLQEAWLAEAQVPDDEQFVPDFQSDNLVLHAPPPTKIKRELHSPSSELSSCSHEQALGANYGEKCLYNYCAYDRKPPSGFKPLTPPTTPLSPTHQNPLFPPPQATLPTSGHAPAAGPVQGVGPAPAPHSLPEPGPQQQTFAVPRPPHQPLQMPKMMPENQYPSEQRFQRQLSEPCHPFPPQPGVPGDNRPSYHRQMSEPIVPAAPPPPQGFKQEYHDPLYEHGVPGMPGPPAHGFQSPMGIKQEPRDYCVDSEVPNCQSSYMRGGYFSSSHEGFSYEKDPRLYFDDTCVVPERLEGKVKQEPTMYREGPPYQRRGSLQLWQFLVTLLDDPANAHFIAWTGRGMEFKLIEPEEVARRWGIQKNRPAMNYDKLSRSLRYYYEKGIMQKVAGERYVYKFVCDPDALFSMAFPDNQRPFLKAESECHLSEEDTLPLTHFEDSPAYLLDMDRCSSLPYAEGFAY
# Summary of the method: as §1
# HSF1 = HSF1 (Homo sapiens, UniProt Q00613 1-529); details: protein: recombinant; tags: N-terminal GST; chain copies: 3; dsDNA, one strand shown
# Chain of HSF1 (Q00613 whole entry): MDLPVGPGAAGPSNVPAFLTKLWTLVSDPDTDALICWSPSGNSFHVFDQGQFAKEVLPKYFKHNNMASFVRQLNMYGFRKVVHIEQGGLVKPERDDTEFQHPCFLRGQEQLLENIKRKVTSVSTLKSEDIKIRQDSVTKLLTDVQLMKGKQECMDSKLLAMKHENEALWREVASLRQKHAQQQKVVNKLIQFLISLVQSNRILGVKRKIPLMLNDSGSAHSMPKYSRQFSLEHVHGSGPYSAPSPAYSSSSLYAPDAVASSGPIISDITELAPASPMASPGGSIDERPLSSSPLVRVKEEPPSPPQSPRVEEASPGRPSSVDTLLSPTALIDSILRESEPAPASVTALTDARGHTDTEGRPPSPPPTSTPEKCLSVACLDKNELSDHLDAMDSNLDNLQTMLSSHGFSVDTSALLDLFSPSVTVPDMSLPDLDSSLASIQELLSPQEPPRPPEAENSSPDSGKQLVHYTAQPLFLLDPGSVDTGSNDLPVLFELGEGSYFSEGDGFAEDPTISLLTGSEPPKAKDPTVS
# Summary of the method: as §1
# SPIC = biological target: T2, SPIC (Homo sapiens, UniProt Q8N5J4 1-248); details: protein: recombinant; tags: N-terminal GST; dsDNA, one strand shown
# T2 sequence: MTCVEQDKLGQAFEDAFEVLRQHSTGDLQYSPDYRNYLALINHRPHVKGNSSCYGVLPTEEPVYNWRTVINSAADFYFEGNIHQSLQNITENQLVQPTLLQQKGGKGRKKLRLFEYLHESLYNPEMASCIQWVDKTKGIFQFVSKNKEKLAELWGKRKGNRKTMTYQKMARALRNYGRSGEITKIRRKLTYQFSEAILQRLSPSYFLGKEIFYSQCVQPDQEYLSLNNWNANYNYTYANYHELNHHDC
# Summary of the method: as §1
# ELF4 = ELF4 (Homo sapiens, UniProt Q99607 1-663); details: protein: recombinant; tags: N-terminal GST; dsDNA, one strand shown
# Chain of ELF4 (Q99607 whole entry): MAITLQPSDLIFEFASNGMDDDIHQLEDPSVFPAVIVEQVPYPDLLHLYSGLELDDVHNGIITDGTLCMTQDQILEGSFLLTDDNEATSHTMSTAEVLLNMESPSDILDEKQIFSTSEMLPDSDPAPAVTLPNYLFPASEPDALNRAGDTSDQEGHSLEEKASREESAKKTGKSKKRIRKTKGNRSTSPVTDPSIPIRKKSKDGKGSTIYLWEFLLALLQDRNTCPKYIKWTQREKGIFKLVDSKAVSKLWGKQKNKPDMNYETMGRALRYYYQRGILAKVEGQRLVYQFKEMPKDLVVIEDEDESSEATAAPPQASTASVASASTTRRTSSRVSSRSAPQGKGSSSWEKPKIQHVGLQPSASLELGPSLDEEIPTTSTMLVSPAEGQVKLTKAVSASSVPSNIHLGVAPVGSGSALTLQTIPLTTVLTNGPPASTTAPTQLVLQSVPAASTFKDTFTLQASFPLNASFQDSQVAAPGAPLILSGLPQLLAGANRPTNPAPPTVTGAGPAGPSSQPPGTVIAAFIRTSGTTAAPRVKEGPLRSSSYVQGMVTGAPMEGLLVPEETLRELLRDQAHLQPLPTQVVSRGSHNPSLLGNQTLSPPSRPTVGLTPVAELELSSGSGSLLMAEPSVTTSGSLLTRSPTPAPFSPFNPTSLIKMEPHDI
# Summary of the method: as §1
# ELK4 = biological target: T3, ELK4 (Homo sapiens, UniProt P28324-2 1-405); details: protein: recombinant; tags: N-terminal GST; dsDNA, one strand shown
# T3 sequence: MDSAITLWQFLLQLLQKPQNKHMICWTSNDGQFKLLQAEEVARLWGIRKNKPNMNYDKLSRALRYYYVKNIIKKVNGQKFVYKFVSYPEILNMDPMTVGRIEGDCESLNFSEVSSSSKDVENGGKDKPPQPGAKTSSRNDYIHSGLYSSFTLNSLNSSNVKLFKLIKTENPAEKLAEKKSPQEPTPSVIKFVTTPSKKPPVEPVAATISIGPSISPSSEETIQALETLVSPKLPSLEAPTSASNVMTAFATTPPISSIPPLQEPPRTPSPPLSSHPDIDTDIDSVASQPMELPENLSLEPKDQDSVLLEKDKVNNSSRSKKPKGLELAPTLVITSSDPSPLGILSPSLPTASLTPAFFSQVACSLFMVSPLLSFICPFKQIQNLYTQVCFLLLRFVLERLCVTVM
# Summary of the method: as §1
# ETV2 = biological target: T4, ETV2 (Homo sapiens, UniProt O00321 1-342); details: protein: recombinant; tags: N-terminal GST; dsDNA, one strand shown
# T4 sequence: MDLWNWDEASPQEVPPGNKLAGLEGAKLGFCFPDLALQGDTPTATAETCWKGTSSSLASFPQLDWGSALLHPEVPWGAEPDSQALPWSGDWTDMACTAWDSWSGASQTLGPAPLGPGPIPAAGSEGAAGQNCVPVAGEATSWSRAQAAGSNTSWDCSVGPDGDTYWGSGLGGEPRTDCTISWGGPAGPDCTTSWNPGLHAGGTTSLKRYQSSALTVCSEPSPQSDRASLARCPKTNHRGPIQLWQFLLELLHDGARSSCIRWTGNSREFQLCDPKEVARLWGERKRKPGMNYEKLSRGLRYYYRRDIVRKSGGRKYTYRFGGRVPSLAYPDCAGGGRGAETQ
# Summary of the method: as §1
# ELF3 = biological target: T5, ELF3 (Homo sapiens, UniProt P78545 1-371); details: protein: recombinant; tags: N-terminal GST; dsDNA, one strand shown
# T5 sequence: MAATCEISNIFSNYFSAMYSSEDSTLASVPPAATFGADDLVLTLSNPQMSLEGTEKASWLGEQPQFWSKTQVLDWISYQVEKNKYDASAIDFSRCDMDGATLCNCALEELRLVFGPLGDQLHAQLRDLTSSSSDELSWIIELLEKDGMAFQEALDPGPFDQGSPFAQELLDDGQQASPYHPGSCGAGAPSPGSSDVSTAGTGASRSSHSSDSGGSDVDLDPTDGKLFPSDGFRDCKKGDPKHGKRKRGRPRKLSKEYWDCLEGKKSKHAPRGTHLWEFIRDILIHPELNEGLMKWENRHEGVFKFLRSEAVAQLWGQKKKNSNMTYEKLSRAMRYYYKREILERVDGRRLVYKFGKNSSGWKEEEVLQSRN
# Summary of the method: as §1
# CRX = CRX (Homo sapiens, UniProt O43186 1-299); details: protein: recombinant; tags: N-terminal GST; dsDNA, one strand shown
# Chain of CRX (O43186 whole entry): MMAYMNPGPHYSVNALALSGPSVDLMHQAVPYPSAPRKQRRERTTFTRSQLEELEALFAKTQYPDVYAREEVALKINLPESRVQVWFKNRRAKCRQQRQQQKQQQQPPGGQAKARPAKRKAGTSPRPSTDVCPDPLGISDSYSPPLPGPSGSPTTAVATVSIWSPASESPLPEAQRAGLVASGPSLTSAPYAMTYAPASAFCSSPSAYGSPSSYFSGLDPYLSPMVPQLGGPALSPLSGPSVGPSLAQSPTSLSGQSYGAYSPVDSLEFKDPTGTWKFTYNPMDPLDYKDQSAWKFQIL
# Summary of the method: as §1
# ETV1 = ETV1 (Homo sapiens, UniProt P50549 1-477); details: protein: recombinant; tags: N-terminal GST; dsDNA, one strand shown
# Chain of ETV1 (P50549 whole entry): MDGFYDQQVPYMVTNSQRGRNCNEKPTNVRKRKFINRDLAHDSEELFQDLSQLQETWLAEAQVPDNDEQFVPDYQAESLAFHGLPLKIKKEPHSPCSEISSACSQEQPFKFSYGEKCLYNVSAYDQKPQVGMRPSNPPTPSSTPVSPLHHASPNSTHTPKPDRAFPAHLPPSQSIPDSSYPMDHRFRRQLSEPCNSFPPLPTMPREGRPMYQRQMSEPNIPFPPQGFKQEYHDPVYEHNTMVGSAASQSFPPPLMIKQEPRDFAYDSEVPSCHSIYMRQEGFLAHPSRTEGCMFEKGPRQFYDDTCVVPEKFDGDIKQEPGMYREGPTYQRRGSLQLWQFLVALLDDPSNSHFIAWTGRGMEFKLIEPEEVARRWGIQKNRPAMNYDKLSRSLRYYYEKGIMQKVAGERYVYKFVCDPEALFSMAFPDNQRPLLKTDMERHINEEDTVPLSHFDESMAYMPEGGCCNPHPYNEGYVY
# Summary of the method: as §1
# ERF = biological target: T6, ERF (Homo sapiens, UniProt P50548 1-548); details: protein: recombinant; tags: N-terminal GST; dsDNA, one strand shown
# T6 sequence: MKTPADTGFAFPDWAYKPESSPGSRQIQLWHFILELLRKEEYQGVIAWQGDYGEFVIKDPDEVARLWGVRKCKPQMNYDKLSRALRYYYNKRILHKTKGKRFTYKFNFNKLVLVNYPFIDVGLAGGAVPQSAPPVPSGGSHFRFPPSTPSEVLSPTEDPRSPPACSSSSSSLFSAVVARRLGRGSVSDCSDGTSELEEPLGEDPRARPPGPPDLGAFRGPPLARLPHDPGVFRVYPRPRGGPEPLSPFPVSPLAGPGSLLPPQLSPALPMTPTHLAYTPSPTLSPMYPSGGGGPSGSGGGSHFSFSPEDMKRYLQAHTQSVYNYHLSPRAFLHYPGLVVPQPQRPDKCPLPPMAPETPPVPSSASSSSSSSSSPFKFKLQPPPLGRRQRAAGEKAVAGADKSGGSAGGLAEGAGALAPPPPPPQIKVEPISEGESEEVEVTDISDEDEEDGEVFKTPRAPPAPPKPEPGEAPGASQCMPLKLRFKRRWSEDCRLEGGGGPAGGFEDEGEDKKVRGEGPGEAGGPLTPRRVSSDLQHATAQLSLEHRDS
# Summary of the method: as §1
# ETV3L = biological target: T7, ETV3L (Homo sapiens, UniProt Q6ZN32 1-361); details: protein: recombinant; tags: N-terminal GST; dsDNA, one strand shown
# T7 sequence: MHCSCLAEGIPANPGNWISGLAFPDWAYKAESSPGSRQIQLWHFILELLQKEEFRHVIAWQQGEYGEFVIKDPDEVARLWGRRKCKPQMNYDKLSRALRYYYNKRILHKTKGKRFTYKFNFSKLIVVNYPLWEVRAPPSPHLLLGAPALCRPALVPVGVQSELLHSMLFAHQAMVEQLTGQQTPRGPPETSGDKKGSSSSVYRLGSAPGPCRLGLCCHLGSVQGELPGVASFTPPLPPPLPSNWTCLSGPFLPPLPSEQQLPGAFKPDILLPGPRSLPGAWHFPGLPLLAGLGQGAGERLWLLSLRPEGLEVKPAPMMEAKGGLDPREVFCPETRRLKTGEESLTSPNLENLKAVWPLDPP
# Summary of the method: as §1
# ETS2 = biological target: T8, ETS2 (Homo sapiens, UniProt P15036 1-469); details: protein: recombinant; tags: N-terminal GST; dsDNA, one strand shown
# T8 sequence: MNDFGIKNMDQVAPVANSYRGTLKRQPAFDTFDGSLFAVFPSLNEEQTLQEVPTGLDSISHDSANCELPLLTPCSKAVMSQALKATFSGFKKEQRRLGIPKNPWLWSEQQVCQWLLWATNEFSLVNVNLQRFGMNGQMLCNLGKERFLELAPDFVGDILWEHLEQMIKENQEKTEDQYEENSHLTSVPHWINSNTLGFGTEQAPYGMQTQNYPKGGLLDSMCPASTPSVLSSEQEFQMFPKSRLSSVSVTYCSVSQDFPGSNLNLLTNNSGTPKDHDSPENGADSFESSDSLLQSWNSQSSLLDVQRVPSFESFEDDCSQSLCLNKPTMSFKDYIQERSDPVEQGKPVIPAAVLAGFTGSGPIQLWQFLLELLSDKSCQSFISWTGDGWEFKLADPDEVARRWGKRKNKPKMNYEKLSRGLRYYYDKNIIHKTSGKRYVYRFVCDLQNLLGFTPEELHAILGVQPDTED
# Summary of the method: as §1
# SPDEF = biological target: T9, SPDEF (Homo sapiens, UniProt O95238 1-335); details: protein: recombinant; tags: N-terminal GST; dsDNA, one strand shown
# T9 sequence: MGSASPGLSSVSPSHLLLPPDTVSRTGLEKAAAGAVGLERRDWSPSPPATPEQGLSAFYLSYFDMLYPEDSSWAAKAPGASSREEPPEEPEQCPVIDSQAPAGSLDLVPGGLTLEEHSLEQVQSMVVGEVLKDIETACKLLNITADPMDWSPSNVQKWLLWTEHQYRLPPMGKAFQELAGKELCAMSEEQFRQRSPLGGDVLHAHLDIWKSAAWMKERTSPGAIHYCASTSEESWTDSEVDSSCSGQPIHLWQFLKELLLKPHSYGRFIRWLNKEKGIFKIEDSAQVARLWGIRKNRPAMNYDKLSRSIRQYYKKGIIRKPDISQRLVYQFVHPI
# Summary of the method: as §1
# ETV7 = biological target: T10, ETV7 (Homo sapiens, UniProt Q9Y603 1-341); details: protein: recombinant; tags: N-terminal GST; dsDNA, one strand shown
# T10 sequence: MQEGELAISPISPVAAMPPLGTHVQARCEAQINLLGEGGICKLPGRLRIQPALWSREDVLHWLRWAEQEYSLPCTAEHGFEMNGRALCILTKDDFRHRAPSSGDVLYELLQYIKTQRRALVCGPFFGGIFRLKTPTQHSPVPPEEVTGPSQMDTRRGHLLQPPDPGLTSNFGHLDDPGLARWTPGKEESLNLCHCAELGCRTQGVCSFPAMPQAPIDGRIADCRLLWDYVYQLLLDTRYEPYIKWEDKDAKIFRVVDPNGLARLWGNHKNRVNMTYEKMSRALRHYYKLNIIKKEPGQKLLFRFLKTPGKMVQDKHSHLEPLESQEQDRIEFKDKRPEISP
# Summary of the method: as §1
# ELF5 = biological target: T11, ELF5 (Homo sapiens, UniProt Q9UKW6-2 1-255); details: protein: recombinant; tags: N-terminal GST; dsDNA, one strand shown
# T11 sequence: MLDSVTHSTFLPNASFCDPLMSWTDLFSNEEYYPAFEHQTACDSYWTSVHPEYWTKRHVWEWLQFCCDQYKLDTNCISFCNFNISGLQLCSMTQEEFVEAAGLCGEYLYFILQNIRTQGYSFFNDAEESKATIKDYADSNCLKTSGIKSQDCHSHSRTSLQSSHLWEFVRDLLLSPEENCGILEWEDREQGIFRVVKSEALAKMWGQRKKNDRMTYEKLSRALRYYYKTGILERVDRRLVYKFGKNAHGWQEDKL
# Summary of the method: as §1
# ETV3 = biological target: T12, ETV3 (Homo sapiens, UniProt P41162-2 1-143); details: protein: recombinant; tags: N-terminal GST; dsDNA, one strand shown
# T12 sequence: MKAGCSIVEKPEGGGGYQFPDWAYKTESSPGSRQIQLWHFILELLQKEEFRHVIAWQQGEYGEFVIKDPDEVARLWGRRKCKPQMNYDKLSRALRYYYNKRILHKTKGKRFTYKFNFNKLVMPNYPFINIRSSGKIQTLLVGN
# Summary of the method: as §1
# ETV6 = ETV6 (Homo sapiens, UniProt P41212 1-452); details: protein: recombinant; tags: N-terminal GST; dsDNA, one strand shown
# Chain of ETV6 (P41212 whole entry): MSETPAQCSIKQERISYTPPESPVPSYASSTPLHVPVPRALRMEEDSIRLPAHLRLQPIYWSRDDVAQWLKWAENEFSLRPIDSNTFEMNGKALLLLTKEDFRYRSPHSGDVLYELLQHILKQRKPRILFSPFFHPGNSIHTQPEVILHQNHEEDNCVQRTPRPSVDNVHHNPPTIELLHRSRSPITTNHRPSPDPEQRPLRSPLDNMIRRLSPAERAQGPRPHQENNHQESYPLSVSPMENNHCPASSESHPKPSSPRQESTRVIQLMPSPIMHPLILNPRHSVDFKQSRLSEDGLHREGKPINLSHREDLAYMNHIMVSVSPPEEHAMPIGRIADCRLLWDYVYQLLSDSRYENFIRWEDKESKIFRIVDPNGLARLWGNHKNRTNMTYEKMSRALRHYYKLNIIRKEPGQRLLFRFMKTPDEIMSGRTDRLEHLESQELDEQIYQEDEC
# Summary of the method: as §1
sequence,measurement,setting,value
CTGTTC,binding signal,FEV,"1.33 fold enrichment (6-mer frequency, TF over GST control)"
same,binding signal,ETV5,"1.39 fold enrichment (6-mer frequency, TF over GST control)"
same,binding signal,HSF1,"1.38 fold enrichment (6-mer frequency, TF over GST control)"
same,binding signal,SPIC,"1.44 fold enrichment (6-mer frequency, TF over GST control)"
same,binding signal,ELF4,"1.42 fold enrichment (6-mer frequency, TF over GST control)"
same,binding signal,ELK4,"1.19 fold enrichment (6-mer frequency, TF over GST control)"
same,binding signal,ETV2,"1.38 fold enrichment (6-mer frequency, TF over GST control)"
same,binding signal,ELF3,"1.63 fold enrichment (6-mer frequency, TF over GST control)"
same,binding signal,CRX,"1.07 fold enrichment (6-mer frequency, TF over GST control)"
same,binding signal,ETV1,"1.46 fold enrichment (6-mer frequency, TF over GST control)"
same,binding signal,ERF,"1.52 fold enrichment (6-mer frequency, TF over GST control)"
same,binding signal,ETV3L,"1.31 fold enrichment (6-mer frequency, TF over GST control)"
same,binding signal,ETS2,"1.44 fold enrichment (6-mer frequency, TF over GST control)"
same,binding signal,SPDEF,"1.29 fold enrichment (6-mer frequency, TF over GST control)"
same,binding signal,ETV7,"1.42 fold enrichment (6-mer frequency, TF over GST control)"
same,binding signal,ELF5,"1.52 fold enrichment (6-mer frequency, TF over GST control)"
same,binding signal,ETV3,"1.51 fold enrichment (6-mer frequency, TF over GST control)"
same,binding signal,ETV6,"1.44 fold enrichment (6-mer frequency, TF over GST control)"
